# Several values for one entry are separate records, joined by “and”; a condition that tells them apart may be missing. Equal values may be shown once. Screen size: about 5,700 compounds; about 85 (1%) were called active. Cut-off read from the data, not from the text of the source: active = p53-positive nuclei above about 36% (passing the limit was not always enough); inactive = the rest. What follows is part of a selection rich in actives, with near analogues and random picks from the rest.
# Legend:
# [1] = p53 stabilisation in HPV-positive human cells, imaging, p53-positive nuclei imaging, 24 h, 48 h (AID 1508601); conditions: 24/48 h
# [2] = target: Cellular tumor antigen p53 (Homo sapiens) (UniProt P04637); test: as above; conditions: 24/48 h, stronger effect = higher value
# Sequence of Cellular tumor antigen p53 (Homo sapiens) (P04637 whole entry, looked up): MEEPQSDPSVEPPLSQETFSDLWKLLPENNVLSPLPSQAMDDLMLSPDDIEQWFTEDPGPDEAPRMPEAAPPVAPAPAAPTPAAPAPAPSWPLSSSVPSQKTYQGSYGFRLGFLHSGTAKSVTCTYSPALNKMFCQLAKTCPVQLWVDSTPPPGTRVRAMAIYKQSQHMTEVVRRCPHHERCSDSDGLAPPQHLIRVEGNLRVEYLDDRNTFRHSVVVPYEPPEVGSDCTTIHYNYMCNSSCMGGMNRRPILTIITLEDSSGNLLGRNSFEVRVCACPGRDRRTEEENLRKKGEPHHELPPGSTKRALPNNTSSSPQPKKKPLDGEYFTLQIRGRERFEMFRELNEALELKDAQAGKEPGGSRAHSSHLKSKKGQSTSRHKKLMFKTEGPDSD
# [3] = measured here: cell number at 24 h, Library stock concentration: 80 uM
# [4] = measured here: cell number at 24 h, Library stock concentration: 400 uM
# [5] = measured here: cell number at 24 h, Library stock concentration: 2 mM
# [6] = measured here: cell number at 24 h, Library stock concentration: 3.33 mM
# [7] = measured here: cell number at 24 h, Library stock concentration: 10 mM
# [8] = measured here: cell number at 48 h, Library stock concentration: 80 uM
# [9] = measured here: cell number at 48 h, Library stock concentration: 400 uM
# [10] = measured here: cell number at 48 h, Library stock concentration: 2 mM
# [11] = measured here: cell number at 48 h, Library stock concentration: 3.33 mM
# [12] = measured here: cell number at 48 h, Library stock concentration: 10 mM
# [13] = Library stock concentration: 80 uM
# [14] = Library stock concentration: 400 uM
# [15] = Library stock concentration: 2 mM
# [16] = Library stock concentration: 3.33 mM
# [17] = Library stock concentration: 10 mM
# [18] = measured here: p53 positive nuclei at 24 h, Library stock concentration: 80 uM
# [19] = measured here: p53 positive nuclei at 24 h, Library stock concentration: 400 uM
# [20] = measured here: p53 positive nuclei at 24 h, Library stock concentration: 2 mM
# [21] = measured here: p53 positive nuclei at 24 h, Library stock concentration: 3.33 mM
# [22] = measured here: p53 positive nuclei at 24 h, Library stock concentration: 10 mM
# [23] = measured here: cell number at 24 h, concentration not given here
# [24] = measured here: cell number at 48 h, concentration not given here
# [25] = measured here: p53 positive nuclei at 24 h, concentration not given here
compound,measurement,setting,value
Cc1ncc(-c2ccnc(Nc3ccc(S(C)(=O)=O)cc3)n2)n1C(C)C,"nuclei count, normalised",[1]; [3],104% and 73.6%
same,"nuclei count, normalised",[1]; [4],100% and 83.3%
same,"nuclei count, normalised",[1]; [5],54.9% and 60.1%
same,"nuclei count, normalised",[1]; [6],46.1%
same,"nuclei count, normalised",[1]; [7],36.9% and 37.6%
same,"nuclei count, normalised",[1]; [8],105% and 49.6%
same,"nuclei count, normalised",[1]; [9],89.2% and 61.2%
same,"nuclei count, normalised",[1]; [10],24.1% and 33.6%
same,"nuclei count, normalised",[1]; [11],23%
same,"nuclei count, normalised",[1]; [12],21.8% and 24.6%
same,"p53-positive nuclei, normalised",[2]; [13],0.106% (inactive) and 10.7% (inactive)
same,"p53-positive nuclei, normalised",[2]; [14],0.447% (inactive) and 4.11% (inactive)
same,"p53-positive nuclei, normalised",[2]; [15],57.6% (inactive) and 42.9% (inactive)
same,"p53-positive nuclei, normalised",[2]; [16],60.3% (active)
same,"p53-positive nuclei, normalised",[2]; [17],50.8% (inactive) and 49.9% (inactive)
same,"p53-positive nuclei, normalised",[2]; [18],0.00746% and 0.944%
same,"p53-positive nuclei, normalised",[2]; [19],0.0769% and 0.14%
same,"p53-positive nuclei, normalised",[2]; [20],34.6% and 11.8%
same,"p53-positive nuclei, normalised",[2]; [21],32.5%
same,"p53-positive nuclei, normalised",[2]; [22],15.1% and 13.6%
Cc1nn(C)c(C)c1-c1ccnc(NCC(C)Oc2cccnc2)n1 (stereo unspecified),"nuclei count, normalised",[1]; [23],103%
same,"nuclei count, normalised",[1]; [24],101%
same,"p53-positive nuclei, normalised",[2]; concentration not given here,-0.151% (inactive)
same,"p53-positive nuclei, normalised",[2]; [25],-0.079%
COc1cc(-c2cccc(C)c2C)nc(N)n1,"nuclei count, normalised",[1]; [23],87.1%
same,"nuclei count, normalised",[1]; [24],74.8%
same,"p53-positive nuclei, normalised",[2]; concentration not given here,0.587% (inactive)
same,"p53-positive nuclei, normalised",[2]; [25],0.226%
CN(CC1COc2ccccc2O1)C(=O)Nc1nncs1 (stereo unspecified),"nuclei count, normalised",[1]; [23],103%
same,"nuclei count, normalised",[1]; [24],104%
same,"p53-positive nuclei, normalised",[2]; concentration not given here,-0.215% (inactive)
same,"p53-positive nuclei, normalised",[2]; [25],-0.0697%
O=C1NCCCc2c1oc1ccc(O)cc21,"nuclei count, normalised",[1]; [3],99.3%
same,"nuclei count, normalised",[1]; [4],92.2%
same,"nuclei count, normalised",[1]; [5],96.6%
same,"nuclei count, normalised",[1]; [7],89.4%
same,"nuclei count, normalised",[1]; [8],104%
same,"nuclei count, normalised",[1]; [9],99.1%
same,"nuclei count, normalised",[1]; [10],99.6%
same,"nuclei count, normalised",[1]; [12],98.7%
same,"p53-positive nuclei, normalised",[2]; [13],-0.0796% (inactive)
same,"p53-positive nuclei, normalised",[2]; [14],-0.0299% (inactive)
same,"p53-positive nuclei, normalised",[2]; [15],0.259% (inactive)
same,"p53-positive nuclei, normalised",[2]; [17],0.273% (inactive)
same,"p53-positive nuclei, normalised",[2]; [18],-0.0621%
same,"p53-positive nuclei, normalised",[2]; [19],-0.105%
same,"p53-positive nuclei, normalised",[2]; [20],0.32%
same,"p53-positive nuclei, normalised",[2]; [22],0.126%
O=C1NCCSc2c1sc1ccc(O)cc21,"nuclei count, normalised","[1]; measured here: cell number at 24 h, Library stock concentration: 46 uM",111%
same,"nuclei count, normalised","[1]; measured here: cell number at 24 h, Library stock concentration: 278 uM",108%
same,"nuclei count, normalised","[1]; measured here: cell number at 24 h, Library stock concentration: 1.67 mM",101%
same,"nuclei count, normalised",[1]; [7],56.1%
same,"nuclei count, normalised","[1]; measured here: cell number at 48 h, Library stock concentration: 46 uM",110%
same,"nuclei count, normalised","[1]; measured here: cell number at 48 h, Library stock concentration: 278 uM",113%
same,"nuclei count, normalised","[1]; measured here: cell number at 48 h, Library stock concentration: 1.67 mM",113%
same,"nuclei count, normalised",[1]; [12],36.9%
same,"p53-positive nuclei, normalised",[2]; Library stock concentration: 46 uM,-0.0208% (inactive)
same,"p53-positive nuclei, normalised",[2]; Library stock concentration: 278 uM,-0.288% (inactive)
same,"p53-positive nuclei, normalised",[2]; Library stock concentration: 1.67 mM,0.37% (inactive)
same,"p53-positive nuclei, normalised",[2]; [17],60.9% (active)
same,"p53-positive nuclei, normalised","[2]; measured here: p53 positive nuclei at 24 h, Library stock concentration: 46 uM",0.0309%
same,"p53-positive nuclei, normalised","[2]; measured here: p53 positive nuclei at 24 h, Library stock concentration: 278 uM",-0.0893%
same,"p53-positive nuclei, normalised","[2]; measured here: p53 positive nuclei at 24 h, Library stock concentration: 1.67 mM",0.2%
same,"p53-positive nuclei, normalised",[2]; [22],4.05%
CCCCCCCCCCCCCCCCOC[C@H](CO)OC(C)=O,"nuclei count, normalised",[1]; [23],97.1%
same,"nuclei count, normalised",[1]; [24],102%
same,"p53-positive nuclei, normalised",[2]; concentration not given here,-0.0599% (inactive)
same,"p53-positive nuclei, normalised",[2]; [25],0.0467%
COc1ccc2nc3ccc(OC)cc3c(SCCCN)c2c1,"nuclei count, normalised",[1]; [3],111%
same,"nuclei count, normalised",[1]; [4],114%
same,"nuclei count, normalised",[1]; [5],103%
same,"nuclei count, normalised",[1]; [7],81.6%
same,"nuclei count, normalised",[1]; [8],119%
same,"nuclei count, normalised",[1]; [9],115%
same,"nuclei count, normalised",[1]; [10],109%
same,"nuclei count, normalised",[1]; [12],90.5%
same,"p53-positive nuclei, normalised",[2]; [13],-0.0602% (inactive)
same,"p53-positive nuclei, normalised",[2]; [14],-0.0191% (inactive)
same,"p53-positive nuclei, normalised",[2]; [15],-0.0521% (inactive)
same,"p53-positive nuclei, normalised",[2]; [17],0.61% (inactive)
same,"p53-positive nuclei, normalised",[2]; [18],-0.00591%
same,"p53-positive nuclei, normalised",[2]; [19],-0.136%
same,"p53-positive nuclei, normalised",[2]; [20],0.00172%
same,"p53-positive nuclei, normalised",[2]; [22],0.819%
CC(C)C(C(=O)Nc1ccc(C(=O)NO)cc1)c1ccccc1 (stereo unspecified),"nuclei count, normalised",[1]; [6],45.5%
same,"nuclei count, normalised",[1]; [11],32%
same,"p53-positive nuclei, normalised",[2]; [16],48.1% (active)
same,"p53-positive nuclei, normalised",[2]; [21],50.4%
CC(=O)Nc1ccc(C(=O)Nc2ccccc2N)cc1,"nuclei count, normalised",[1]; [6],92.6%
same,"nuclei count, normalised",[1]; [11],89.8%
same,"p53-positive nuclei, normalised",[2]; [16],0.127% (inactive)
same,"p53-positive nuclei, normalised",[2]; [21],-0.311%
CC(C)[C@H](C(=O)Nc1ccc(C(=O)NO)cc1)c1ccccc1,"nuclei count, normalised",[1]; [23],80%
same,"nuclei count, normalised",[1]; [24],65.6%
same,"p53-positive nuclei, normalised",[2]; concentration not given here,9.18% (inactive)
same,"p53-positive nuclei, normalised",[2]; [25],17.4%

# — PubChem BioAssay AID1508601 (ICCB-Longwood Screening Facility, Harvard Medical School, 2020)
